PLK1 PBD inh: inhibitors of human PLK1 polo-box domain binding; P53350; actives 2.8% (n = 360,000); Potency, µM, inactives show max response, negative = inhibition, usual class: inhibitors; Plk1 PBD binding of FITC phosphopeptide, fluorescence polarization; AID 720504; also: potency is read from the fitted curve at half-maximal effect; series mostly up to about 57 µM; nearly all actives have a fitted effect of over 65% in size
USP1 inh: USP1/UAF1 (human) deubiquitinase inhibition; recombinant USP1/UAF1, Ub-Rhodamine cleavage fluorescence; Potency, µM (doses to about 57.1 µM), for inactives: at the top dose activity change, negative = inhibition, most hits filed as inhibitors; actives 0.23% (n = 390,000); also: potency is read from the fitted curve at half-maximal effect; nearly all actives have a fitted effect of over 60% in size
Target sequence (O94782 whole entry, looked up): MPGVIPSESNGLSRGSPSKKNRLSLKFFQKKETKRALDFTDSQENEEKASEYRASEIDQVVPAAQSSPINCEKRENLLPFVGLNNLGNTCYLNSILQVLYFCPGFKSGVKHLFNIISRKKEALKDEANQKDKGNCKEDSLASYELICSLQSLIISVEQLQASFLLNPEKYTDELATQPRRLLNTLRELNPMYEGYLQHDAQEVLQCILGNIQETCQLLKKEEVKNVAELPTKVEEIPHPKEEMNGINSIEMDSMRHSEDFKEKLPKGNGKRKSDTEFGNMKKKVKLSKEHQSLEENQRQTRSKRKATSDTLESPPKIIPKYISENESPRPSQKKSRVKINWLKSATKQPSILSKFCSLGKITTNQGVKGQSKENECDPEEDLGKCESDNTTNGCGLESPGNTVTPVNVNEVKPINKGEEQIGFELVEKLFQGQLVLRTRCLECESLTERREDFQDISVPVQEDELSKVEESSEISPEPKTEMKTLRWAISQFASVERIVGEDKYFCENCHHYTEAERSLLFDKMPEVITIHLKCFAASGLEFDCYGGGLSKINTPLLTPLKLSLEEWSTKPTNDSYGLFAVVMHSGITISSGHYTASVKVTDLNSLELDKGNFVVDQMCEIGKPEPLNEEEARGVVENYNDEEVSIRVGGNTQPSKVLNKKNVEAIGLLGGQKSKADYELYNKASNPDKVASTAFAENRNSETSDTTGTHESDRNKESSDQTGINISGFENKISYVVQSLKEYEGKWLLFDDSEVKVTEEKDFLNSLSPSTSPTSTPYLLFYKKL
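USP1/UAF1 complex (1 nM) preincubated 15 min at room temperature with compound, then Ub-Rho substrate (150 nM final) added. Kinetic fluorescence at 480/540 nm over 6 reads at 60 s intervals; 50 mM HEPES pH 7.8, 0.5 mM EDTA, 0.1 mg/ml BSA, 1 mM TCEP, 0.01% Tween-20.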
PI5P4Ka inh: PI5P4K alpha (human) kinase inhibition. max response, %. PI5P4Kalpha enzyme, ADP-Glo luminescence, 60 min; active compounds read low. P48426. actives 1.2% (n = 330,000); active = max response of -50% or lower; inconclusive = between -30% and -50%; inactive = -30% or higher; also: value at the top dose of about 77 µM
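ADP-Glo luminescence end-point read after a 60 min room-temperature kinase reaction of PI5P4Kalpha plus substrate, initiated with ATP at 5 microM final. Buffer: 0.038 M HEPES pH 7.4, EGTA, 0.1% CHAPS, 5% DMSO.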
WRN helicase inh: WRN helicase (human) inhibition | WRN helicase unwinding, fluorescent forked duplex, kinetic | Q14191 | actives 0.46% (n = 360,000) | Potency, µM (highest dose often 114 µM), inactives show top-dose activity change, negative = inhibition, actives largely listed as inhibitors | AID 651768; also: potency is read from the fitted curve at half-maximal effect; nearly all actives have a fitted effect of over 55% in size
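WRN at 20 nM final preincubated with compound 15 min at room temperature; reaction started with 100 nM fluorophore/quencher forked duplex oligonucleotide and 2 mM ATP final. Unwinding followed kinetically by red fluorescence (ex 525, em 598 nm).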
USP2a inh: blocks human ubiquitin-specific protease USP2a; O75604; USP2 core, Ub-CHOP2 coupled fluorogenic reporter, 485/531; Potency, µM (doses to about 38.3 µM), for inactives: at the highest dose activity change, negative = inhibition, usual class: inhibitors; actives 0.01% (n = 330,000);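 also: potency is read from the fitted curve at half-maximal effect; plate controls were DMSO wells for no effect and full inhibition by NEM control for full effect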
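Cell-free coupled assay: 10nM USP2 core preincubated 30min RT with compound in Tris-HCl pH 8.0/CaCl2/CHAPS buffer, then 25nM Ub-CHOP2 and 25nM reporter substrate; fluorescence (Ex 485/Em 531) read after 60min RT, normalized to NEM inhibition, concentration-response curves fitted.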
* marks the source's active call; other numbers are inactive results; u = inconclusive; x = no result given; [ ] = remark or other dose. Hits are enriched below; roughly 3.3% of the tested compounds scored in any of these assays. Unless noted, calls follow the shape of the dose curve; as a rule, active = well fitted curve in the direction sought with a large enough effect; inconclusive = small, poorly fitted or top-dose-only effect, or another doubt; inactive = no such curve, though single readings can be large; an effect the other way counts as inactive or inconclusive. Unless noted, % is scaled to controls: 0 for no effect and ±100 for the full control effect.

SMILES | PLK1 PBD inh | USP1 inh | PI5P4Ka inh | WRN helicase inh | USP2a inh
O=[N+]([O-])c1cc(Cl)cc(/C=N/Nc2nc3ccccc3s2)c1O | 27µM* | -5% | 12 | 6%[57.1 µM] | -1%
O=C(CCCn1c(=O)c2cccn2c2ccccc21)Nc1cccc(Cl)c1 | x | -17% | x | x | x
Nc1nc(NCc2c(F)cccc2Cl)nn1-c1ccccc1 | 27µM* | -21% | -6 | 2% | 4%
Cn1c(=O)n(Cc2ccccc2Cl)c2ccccc21 | 17µM* | -2% | -19 | 0% | -3%
Cc1ccc(-n2nc(C)c3c2NC2=C(C(=O)CC(C)(C)C2)C3c2ccccc2OCC(=O)O)cc1 (stereo not given) | 27µM* | -4% | -4 | -4% | -3%
CCOc1ccc(NC(=O)C(C)n2c(=O)cc(C)c3c(C)nn(-c4ccccc4)c32)cc1 (stereo not given) | x | -29% | x | x | x
COc1ccc(CC(=O)Nc2cc(-c3nc4cccnc4s3)ccc2C)cc1 | x | -5% | x | x | x
O=C(O)c1cc([N+](=O)[O-])ccc1-c1ccc([N+](=O)[O-])cc1C(=O)O | -19% | -8% | 0 | -13%[11.6 µM] | x
COc1ccc(C)cc1NC(c1nnc(-c2ccccc2)o1)c1ccc(F)cc1Cl (stereo not given) | x | -17% | x | x | x
O=C(Nc1ccc2c(c1)OCO2)C1CC(=O)N(c2ccc3c(c2)OCCO3)C1 (stereo not given) | -2% | -15% | 0 | -7% | 2%
COc1ccc(-c2nc(CSc3nnc(C)n4c3cc3sccc34)c(C)o2)cc1 | x | -1% | x | x | x
NC1CCN(c2nc3c(cc2F)c(=O)c(C(=O)O)cn3-c2ccc(F)cc2F)C1 (stereo not given) | 27µM* | -25% | -12 | -4% | x
CCc1cccc(NC(=O)C(Cc2ccccc2)NS(=O)(=O)c2ccc3c(c2)oc(=O)n3C)c1 (stereo not given) | x | -19% | x | x | x
COc1cccc(CNC(=O)CCn2nc(C)c3c(C)n(-c4ccccc4)nc3c2=O)c1 | x | -6% | x | x | x
Fc1ccccc1SCc1nnc(-c2ccccc2Br)o1 | 3.4µM* | -18% | u | u | -6%
CCc1ccc(Nc2n[n+](-c3ccccc3)c(-c3c(Cl)cccc3Cl)s2)cc1 | -19% | -19% | -80* | -7% | 5%
Nc1ccc2nc(-c3cc(Cl)c(N)c(Cl)c3)[nH]c2c1 | 24µM* | u | u | u | -17%
CCCCn1c(=O)[nH]c(=O)c2c1nc(Cn1ncc(Cl)c(Cl)c1=O)n2CCC | 30µM* | -20% | -52* | -23% | -1%
O=C(CSc1n[nH]c(=O)[nH]c1=O)c1cccc([N+](=O)[O-])c1 | -28% | -17% | -16 | 3% | 0%
CCc1ccc2nc(N(Cc3cccnc3)C(=O)Cc3ccccc3)sc2c1 | x | -11% | x | x | x
Cc1ccccc1NC(=O)Cn1c(=O)oc2cc(Br)ccc21 | x | -28% | x | x | x
O=C(Nc1ccc(F)c(Cl)c1)c1cccnc1 | 21µM* | -7% | -4 | -17% | 3%
O=C(/C=C/c1ccc(N2CCC(c3ccccc3)=N2)cc1)c1ccccc1 | 60% | 174% | -5 | 50µM* | 23%
S=C(NCCCN1CCOCC1)NCCCN1CCOCC1 | 5.3µM* | 0% | -17 | -22% | 1%
Cn1cc(Br)c(C(=O)NC(=S)N2CCN(c3ccccn3)CC2)n1 | -8% | -6% | -2 | 0% | 5%
SMILES | PLK1 PBD inh | USP1 inh | PI5P4Ka inh | WRN helicase inh | USP2a inh
CC1(C)CN(c2ccc(Br)cc2Br)C1=O | -6% | -5% | 1 | -1% | 1%
CC(Sc1nc(NCc2ccccc2)nc(N2CCOCC2)n1)C(=O)Nc1ccccc1 (stereo not given) | 30µM* | -20% | 5 | 5% | 5%
COCCOc1ccc(C(F)(F)F)cc1NC(=O)c1ccc(C(F)(F)F)cc1 | -8% | -5% | 17 | -24% | -1%
CN1CCN(C(=O)CCCN2C(=O)/C(=C/c3ccc(Cl)cc3)SC2=S)CC1 | 0% | -22% | 0 | -8% | 3%
Clc1cccc(-c2nn3c(Cn4cnc5ccccc54)nnc3s2)c1 | 11µM* | -8% | x | 2% | -4%
N#C/C(=C\c1ccc(F)c(Cl)c1)S(=O)(=O)c1ccccn1 | 12µM* | -26% | 0 | -2% | -2%
CNc1nc(OC)nc(N2CCOCC2)n1 | -6% | -17% | 4 | 1% | 0%
S=c1nc(-c2cccc(Cl)c2)[nH][nH]1 | -26% | -13% | -8 | -13% | 1%
CNC(=O)c1nnsc1S(=O)(=O)c1ccc(Cl)cc1 | 12µM* | -7% | -2 | 7.9µM* | 2%
Cc1cc(C(=O)COC(=O)c2ccc(NC(=O)CC#N)cc2)c(C)n1CCc1ccc(F)cc1 | 2% | -28% | u | -12% | 0%
COc1cc(NC(=O)C2CCN(S(=O)(=O)c3c(C)noc3/C=C/c3ccccc3F)CC2)cc(OC)c1OC | x | 15% | x | x | x
Cc1oc2ncn(CC(C)C)c(=O)c2c1C(=O)NCCCN1CCC(C)CC1 | x | 0% | x | x | x
C/C(CC(C)C)=N\NS(=O)(=O)c1ccc(C)c([N+](=O)[O-])c1 | 30µM* | -10% | -5 | -7% | -1%
CCOc1ccc(/C=C/C(=O)Nc2ccc(N3CCOCC3)cc2)cc1 | 3.4µM* | -14% | 1 | -2% | 1%
Cc1ncc(COC(=O)C(C)C)c2cc(C(=O)Nc3ccccc3C(F)(F)F)c(=O)oc12 | x | -4% | x | x | x
CC1=CC(C)(C)N2C(=O)C(=Nc3ccc(O)cc3)c3cccc1c32 | 4.7µM* | 3.5µM* | u | u | 2%
CCOC(=O)c1c(C)c(C(=O)NCc2ccco2)c(C)n1CC | -10% | -10% | -1 | -3% | -2%
Cc1cc(C)cc(NC(=O)Cn2c(C(F)(F)F)nc3ccccc32)c1 | x | -12% | x | x | x
O=C(CCN1CCN(c2ccccc2)CC1)N/N=C/c1ccc(O)c(O)c1O | 11µM* | -23% | -69* | 40µM* | 2%
Cc1n[nH]c(C)c1N1C(=O)c2cccc3c(N4CCCCCC4)ccc(c23)C1=O | u | 25µM* | x | -10% | u
O=C(/C=C/c1ccco1)Nc1nc(-c2ccccn2)cs1 | -26% | -5% | -93* | u | 2%
COc1ccccc1NC(=O)C1=C(C)Nc2nc(SCc3ccccc3)nn2C1c1cccs1 (stereo not given) | x | -22% | x | x | x
O=C1S/C(=C\c2ccc(O)c([N+](=O)[O-])c2)C(=O)N1Cc1cccc([N+](=O)[O-])c1 | 24µM* | -23% | -78* | -8%[11.6 µM] | -13%
CN1CCN(C(c2ccc(Cl)cc2Cl)c2sc3nc(-c4ccco4)nn3c2O)CC1 (stereo not given) | x | -28% | x | x | x
O=C1NN(c2ccccc2)C(=O)/C1=C/c1ccc(-c2ccc(C(=O)O)cc2)o1 | 21µM* | -22% | u | 50µM* | -1%
O=S(=O)(c1ccc(Cl)cc1)c1nc(-c2cccs2)oc1SCc1ccc(F)cc1 | x | -15% | x | x | x

Screening results: PubChem BioAssay, National Center for Advancing Translational Sciences (NCATS)
